HCV inh = inhibitors of hepatitis C virus infection | Huh7.5.1 HCVcc-Cre infection, luciferase reporter, 44 h | Potency, µM (highest dose often 41.8 µM), without a hit: at the top dose activity change, negative = inhibition, most hits filed as inhibitors | 340,000 tested, 3.4% active; note: potency is the fitted concentration of half-maximal effect; % is set by controls: 0 for no effect and ±100 for the full control effect
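HCVcc-Cre virus at an moi near 0.5 was added right after compound to cells cultured 4 h from seeding (1,000 cells/well). Luciferase activity was determined 44 h later, 15 min after substrate addition at RT.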
HCMV antiviral = inhibitors of human cytomegalovirus. activity change, negative = inhibition, % at 57.5 µM. 410,000 tested, 4.5% active. HFF cells, HCMV-luciferase reporter, 72 h; active compounds read low; in the data active = activity change below about -60%; inconclusive = no clear call, values can overlap the other calls; inactive = above about -39%; note: % is set by controls: 0 for no effect and ±100 for the full control effect
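Compounds were evaluated in HFFs infected with an HCMV luciferase reporter virus (MOI 1 PFU/cell). Luciferase in lysates collected 72 h post infection served as the replication measure.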
Shiga inhibitor = blocks Shiga toxin action in Vero cells; Vero cells, Shiga toxin protein synthesis inhibition reporter; inhibition, % at 38.7 µM; 290,000 tested, 9.2% active; AID 2315; in the data active = inhibition mostly above about 28%, no sharp cut-off; inactive = mostly below about 43%; note: 0% is about no effect
Cycloheximide cs = counter-screen for Shiga toxin inhibitors: cycloheximide protein synthesis inhibition. 300,000 tested, 12% active. cell reporter, cycloheximide protein synthesis inhibition counterscreen. AID 2314. max response, %; in the data active = max response mostly above about 13%, no sharp cut-off; inactive = mostly below about 14%; note: read at 38.3 µM for the half of the compounds with a filed dose; 0% is about no effect
Pf growth 48h = inhibits P. falciparum growth in the first generation, 48 h; P. falciparum luciferase growth in erythrocytes, 48 h; Potency, µM (top dose mostly 28.7 µM), for inactives: at the top dose activity change, negative = inhibition, hits mostly inhibitors; 310,000 tested, 5.9% active; note: potency is the fitted concentration of half-maximal effect; % is set by controls: 0 for no effect and ±100 for the full control effect
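Compounds are pin-transferred into medium, infected erythrocytes (2% hematocrit, 0.1% parasitemia final) are added, and plates sit one parasite generation at 37 C in 5% CO2. Detection reagent is then added and luminescence measured.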
Pf growth 96h = P. falciparum growth inhibition at 96 hours. Potency, µM (series often up to 28.7 µM), inactives show at the top dose activity change, negative = inhibition, actives largely listed as inhibitors. P. falciparum luciferase reporter growth, 96 h. 320,000 tested, 6.9% active. AID 504834; note: potency is the fitted concentration of half-maximal effect; % is set by controls: 0 for no effect and ±100 for the full control effect
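Readout is luminescence from an integrated firefly luciferase in P. falciparum. Red cells, 2% hematocrit and 0.05% parasitemia final, were cultured with compound through two parasite generations (96 hours) at 37 C, 5% CO2.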
Numbers without * were called inactive. Rows were chosen to be rich in hits. Some 21% of all compounds tested hit in one or more screens of this group. Unless noted, calls come from the whole dose curve; as a rule, active = well fitted inhibition curve with a large enough effect; inconclusive = small, poorly fitted or top-dose-only effect, or another doubt; inactive = no such curve, though single readings can be large or run the other way.

What do the screens show for `CC(C)Cn1c(=O)c2sccc2n2c(CCCC(=O)N3CCN(c4ccc(F)cc4)CC3)nnc12`?
HCMV antiviral: -3

How did COc1cc(C)ccc1OCCSc1nc2ccc(NC(C)=O)cc2s1 do in these assays?
HCMV antiviral: -22

What do the screens show for `CCOc1ccc(NC(=O)CN(C)C(=O)C2CCCO2)cc1OCC` (stereo not given)?
HCV inh: -6%; HCMV antiviral: -5; Pf growth 48h: -6%; Pf growth 96h: 34%

Results for COc1ccc(CCNC(=O)CCc2c(C)nc3c(c(C)nn3-c3ccccc3)c2C)c(OC)c1 ?
HCMV antiviral: 1

What do the screens show for `COc1ccc(S(=O)(=O)c2cnc3cc(OC)c(OC)cc3c2N2CCCC(C)C2)cc1` (stereo not given)?
HCMV antiviral: -32

How did CCCCC(=O)Nc1ccc(Br)cn1 do in these assays?
HCV inh: -12%; HCMV antiviral: 12; Shiga inhibitor: 61; Cycloheximide cs: 22*; Pf growth 96h: 67%

How did CCC[C@@H]1NC(=O)[C@@H](NC(C)=O)CSSC[C@@H](C(N)=O)NC(=O)CNC(=O)[C@H](Cc2c[nH]c3ccccc23)NC(=O)[C@H](CCCN=C(N)N)NC(=O)[C@H](Cc2ccc3ccccc3c2)NC(=O)[C@H](Cc2cnc[nH]2)NC(=O)[C@H](CCCN=C(N)N)NC1=O do in these assays?
Shiga inhibitor: -3; Cycloheximide cs: 3

Results for COc1cccc(C(O)c2ncc(-c3ccccc3OC)[nH]2)c1 (stereo not given) ?
HCMV antiviral: -17

How did COc1ccc(/C=C/C(=O)Nc2ccc(Cl)c(Cl)c2)cc1OC do in these assays?
HCMV antiviral: -81*

How did O=C1N/C(=C\c2ccc(O)cc2)C(O)=C1C=NCc1ccccc1 do in these assays?
HCV inh: -23%; HCMV antiviral: -8; Shiga inhibitor: 14; Cycloheximide cs: 16*; Pf growth 48h: inconclusive; Pf growth 96h: 12%

Results for COc1cccc(Nc2ncnc3c2cnn3-c2cccc(C)c2)c1 ?
HCV inh: inconclusive; HCMV antiviral: -8; Shiga inhibitor: 78*; Cycloheximide cs: 27*; Pf growth 48h: 71%; Pf growth 96h: 52%

Results for Nc1nnc(N2CCc3ccccc32)s1 ?
HCV inh: 4%; HCMV antiviral: 28; Shiga inhibitor: 57*; Cycloheximide cs: 27*; Pf growth 48h: 7%; Pf growth 96h: inconclusive

Results for O=C(OCCOc1ccccc1F)c1cccc(S(=O)(=O)N2CCOCC2)c1 ?
HCV inh: -15%; HCMV antiviral: -32; Pf growth 48h: inconclusive; Pf growth 96h: inconclusive

Results for COCCCNC(=O)Cc1c(C)c2c(cc(C)c3c(C(C)(C)C)coc32)oc1=O ?
HCV inh: 11µM*; HCMV antiviral: -34; Shiga inhibitor: 7; Cycloheximide cs: 2; Pf growth 48h: 49%; Pf growth 96h: 32%

How did COc1ccc(CCn2c(=N)c(C(=O)NC3CCCC3)cc3c(=O)n4ccccc4nc32)cc1OC do in these assays?
HCV inh: 7%; HCMV antiviral: -38; Shiga inhibitor: 2; Cycloheximide cs: 0; Pf growth 48h: 4.1µM*; Pf growth 96h: 3.3µM*

Results for O=C(Nc1ccc(CN2CCCCC2)cc1)Nc1ccccc1Cl ?
HCV inh: -11%; HCMV antiviral: -15; Shiga inhibitor: 53*; Cycloheximide cs: 32*; Pf growth 48h: inconclusive; Pf growth 96h: 0%

Results for Fc1ccc(C2CC(c3ccco3)=Nc3ccccc3S2)cc1 (stereo not given) ?
HCV inh: 10%; HCMV antiviral: 53; Shiga inhibitor: 25; Cycloheximide cs: 10; Pf growth 48h: 61%; Pf growth 96h: 85%

What do the screens show for `CC(C(=O)N1CCCC1)c1ccc([N+](=O)[O-])cc1` (stereo not given)?
HCV inh: -7%; HCMV antiviral: 8; Shiga inhibitor: -3; Cycloheximide cs: 5; Pf growth 48h: 6%; Pf growth 96h: 15µM*

What do the screens show for `CCCS(=O)(=O)N1CCC(C(=O)NCCN(C)Cc2ccccc2)CC1`?
HCV inh: 16%; HCMV antiviral: -5; Shiga inhibitor: 10; Cycloheximide cs: -2; Pf growth 48h: 18%; Pf growth 96h: 15µM*

What do the screens show for `Cc1ccsc1/C=N/NC(=O)CNC(=O)c1ccco1`?
HCV inh: 16%; HCMV antiviral: -33; Shiga inhibitor: 39; Cycloheximide cs: 7; Pf growth 48h: 7%; Pf growth 96h: -14%

From PubChem
